In all, about 65,000 compounds went through this assay and about 2,100 (3.2%) showed an effect of 50% or more. The median lay at about -52%. The full list was thinned out, with strong results kept by preference.

In this test the test system is Plasmodium falciparum. The experiment in a line: Screen against P. falciparum Asexual Blood Stage (ABS), at 5uM. As to conditions: tested at 5 uM. It counts as functional, Dd2.
As to `Cn1cc(C(=O)NCCc2ccc(OC3CCCC3)cc2)ccc1=O`, the INHIBITION is -53.4%.

Turning to `CN(C)C(=O)NCc1ncn2c1CN(Cc1cccs1)CCC2`, the INHIBITION is reported as -61.4%. As to `O=C(N1CCOCC1)N1CCC2(CC1)CN(c1ccccn1)CCO2`, the INHIBITION is recorded as -99.6%. Consider `OCc1cn([C@@H]2c3ccccc3C3(CCNCC3)[C@H]2O)nn1`, for which the INHIBITION is reported as -114%. With `CC(C)C(NCc1ccc(Cn2cncn2)cc1)c1ccccc1` (configuration not stated), the INHIBITION worked out at 50.1%.

With `O=C(Cc1ccncc1)N1CCC2(CC1)CC(c1ccccc1)CO2` (configuration not stated), the INHIBITION was -26.8%. The same measure for `CC(Cn1ccnc1)NC(=O)C1(c2ccc(F)cc2)CC1` (configuration not stated): -96.5%; for `CN(Cc1cccnc1)C(CO)c1cccc(Br)c1` (configuration not stated): -135%. The same measure for `COc1ccc(CN(C)[C@@H]2COC[C@H]2c2ccc(F)cc2)c(OC)c1`: 9.39%; for `CCOC(=O)N1CCc2ccccc2C12CCNCC2`: 54.6%. The same measure for `CCN1CCCC(O)(c2nc(C)c(CCOc3ccc(F)cc3)s2)CC1` (configuration not stated): 23.9%; for `COCCNC(=O)C1(Cc2ccccc2-c2ccncc2)CCOCC1`: -10.1%; for `Cc1noc(C)c1CN1CC[C@@H](OCC2CC2)[C@@H](Cc2ccccc2)C1`: 26.2%. In the case of `COCCN(Cc1cnn(C)c1)C(=O)C1CCCN(C2CCOCC2)C1` (configuration not stated), the INHIBITION is reported as -15.9%. The same measure for `N#CCCn1nc(C(F)(F)F)c2c1CCC2`: -74.2%.

Turning to `COC(=O)c1cc(C(=O)N2CCCC(C)C2)n(-c2ccccc2)n1` (configuration not stated), the INHIBITION stood at 50.2%. The same measure for `COC(=O)CN(C(=O)c1cc(C)c(F)cc1F)c1cccc(C)n1`: -97.6%. On to `Cc1cnc(N2C[C@@H]3[C@@H](C2)OCC(=O)N3CCN(C)C)nc1`, for which the INHIBITION was -122%. The same measure for `Cc1occc1C(=O)N1CCO[C@H]2[C@@H](Oc3ccccn3)CC[C@@H]21`: -73.5%; for `O=c1cc(CN2CCCCC2c2cccc(F)c2)[nH]c2ncnn12` (configuration not stated): -27.8%; for `COc1c(F)cc(-c2cn(CCn3c(C)cc(C)nc3=O)nn2)cc1Cl`: 59.7%. Regarding `Cc1nc(O)cc(C2CCN(Cc3cccc(F)c3F)C2)n1` (configuration not stated), the INHIBITION is recorded as -81.4%. With `CC(C)N(C)Cc1cncc2c1CCN(C(=O)c1ccccc1F)C2`, the INHIBITION is -44.1%. With `CN(Cc1ccco1)C1CCC12CCN(C(=O)c1ccnnc1)CC2` (configuration not stated), the INHIBITION was found to be 53.3%. Take `CC(C)N1[C@H](Cn2cccn2)C[C@@H]2CN(Cc3ccoc3)CC[C@@H]21`: the INHIBITION is 40.6%. In the case of `CC(C)C(NCc1ccc(Cn2cncn2)cc1)c1ccc(F)cn1` (configuration not stated), the INHIBITION was -59.5%. In the case of `COCCN1C[C@@H]2CN(C(=O)CC3CC3)C[C@@H]2C1=O`, the INHIBITION is 53.5%.

For `CC(CNC(=O)c1cccnc1)Oc1ccc(F)cc1` (configuration not stated), the INHIBITION is -61.4%. In the case of `COc1cccc(CN2C[C@@H]3COC[C@]3(COCc3ccncc3)C2)c1`, the INHIBITION is recorded as 33.5%. The same measure for `CC(C)(C)c1nc(CN2CCC(c3nc4cc(Cl)ccc4o3)CC2)no1`: -67.9%. Consider `COCc1ccccc1CNCc1c(C)nn(C)c1N(C)C`, for which the INHIBITION is -36.8%. For the compound `CC1CCN(C(=O)CN(Cc2ccco2)C2CC2)CC1`, the INHIBITION was -115%.

For the compound `O=C(c1cccnc1SC/C=C/c1ccccc1)N1CC[C@H](O)C1`, the INHIBITION is -66.8%. The same measure for `CCc1nc2n(n1)CC(NCc1nnc(C(C)C)o1)CC2` (configuration not stated): -107%; for `CN(C)[C@@H]1CCN(S(C)(=O)=O)[C@H]1Cc1ccccc1`: 19.4%; for `O=C(COc1ccc(F)cc1)N1CCO[C@H]2[C@@H](OCC3CC3)CC[C@@H]21`: -24%. For `CCOC(=O)C1CCN(C(=O)CN2CCCC2c2ccsc2)CC1` (configuration not stated), the INHIBITION was 50.9%. The same measure for `COc1ccc(NC(C)c2nnnn2-c2ccccc2)cc1F` (configuration not stated): -2.6%. The same measure for `O=C(NCCC1=CCCCC1)NC1CCCc2c1cnn2CCO` (configuration not stated): -134%; for `NC(=O)c1ccc(C2CCCNC2)nc1` (configuration not stated): -43.7%; for `O=C(c1ccoc1)N1CC[C@@H]2O[C@@H](COCc3ccccn3)CC[C@@H]21`: -109%. The same measure for `CC(C)c1cc(C(=O)NCCc2nc(-c3ccncc3)n[nH]2)[nH]n1`: 66.4%; for `O=C(NCC1CC1)[C@H]1C[C@H]2OCC[C@H]2N(CCc2ccccc2)C1`: -62.8%; for `CC(=O)NCC(=O)N1CCn2cc(CN3CCCCC3)nc2C1`: -144%. As to `Cc1nc(CN2CCc3nc(N4CCCC4)nc(NC(C)C)c3C2)cs1`, the INHIBITION is reported as 57.3%. With `COCC1CN(S(=O)(=O)C2CC2)Cc2ncn(CC3CC3)c21` (configuration not stated), the INHIBITION was -17.1%. Regarding `CC(C)(O)CCc1ccc(C(=O)N2Cc3cnn(CCO)c3C2)cc1`, the INHIBITION is recorded as -86.5%. The same measure for `CC(=O)N1CCCC1c1cncc(Oc2ccc(F)cc2)n1` (configuration not stated): -118%; for `Cc1nc(C(=O)N2CCOCC2)cc(N2CCC(C(N)=O)CC2)n1`: -45.2%; for `COc1ccc2nnc(CCCC(=O)NCc3ccccc3OC)n2n1`: -64.6%. The same measure for `COc1cc(CN2CCCC2c2cccc(F)c2)cc(OC)c1OC` (configuration not stated): 28.2%; for `CC1CN(Cc2cccc(C#N)c2)CCN1c1ccc2nncn2n1` (configuration not stated): 50.9%.

Source of the values: ChEMBL document CHEMBL4513216, “Probing the Open Global Health Chemical Diversity Library for Multistage-Active Starting Points for Next-Generation Antimalarials” (ACS Infect Dis, 2020).
